According to the supplement of paper PMC9262897, “Low-cost anti-mycobacterial drug discovery using engineered E. coli” (Nature Communications, 2022):
Structures can show the parent of a compound that is named as a salt. ± gives the standard deviation of the averaged measurements.

Legend:
Assay in all cases: growth (OD600 after 10 h); higher = more growth (less inhibition)
[1] = tested on: E. coli TESEC Alr+ wild-type control; settings: compound 0.1 mM; raw OD600 reference: median of DMSO wells 0.241, cell-free background 0.041
Experimental: (§1)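 TESEC Mtb Alr E. coli, or the Alr+ wild-type control, in 384-well plates with Prestwick library compounds at 0.1 mM and 1% DMSO, across arabinose induction levels of 1E3 to 1E7 nM. Growth is read as OD600 after 10 h at 37 °C in triplicate biological replicates.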

E. coli TESEC Mtb Alr [2] = settings: compound 0.1 mM
Experimental: as §1

E. coli TESEC Mtb Asd = settings: compound 0.1 mM
Experimental: (§2)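 TESEC E. coli strains in which the native enzyme is deleted and replaced by arabinose-inducible Mtb Asd, DapB, CysH or TrpD, each grown in its selective medium. Strains were screened against the Prestwick library at 0.1 mM and 1% DMSO in 384-well format at low and high arabinose induction. Growth is read as OD600 after 10 h in triplicate.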

E. coli TESEC Mtb DapB = settings: compound 0.1 mM
Experimental: as §2

[3] = tested on: E. coli TESEC Alr+ wild-type control; settings: compound 0.1 mM; raw OD600 reference: median of DMSO wells 0.49, cell-free background 0.052
Experimental: (§3)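 TESEC Mtb Alr E. coli (ΔaraC ΔtolC ΔentC Δalr ΔdadX, arabinose-inducible Mtb Alr) or the Alr+ wild-type control strain, grown in defined M9-fructose medium without D-alanine in 96-well plates with Prestwick library compounds at 0.1 mM and 1% DMSO. Low Alr induction is 0.1 µM arabinose and high induction is 10 mM arabinose.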

E. coli TESEC Mtb Alr [4] = settings: compound 0.1 mM; remark: listed apart in the source
Experimental: as §3

[5] = arabinose 1000 nM, raw OD600 reference: median of DMSO wells 0.294, cell-free background 0.041
[6] = arabinose 10000 nM, raw OD600 reference: median of DMSO wells 0.264, cell-free background 0.041
[7] = arabinose 100000 nM, raw OD600 reference: median of DMSO wells 0.201, cell-free background 0.041
[8] = arabinose 1000000 nM, raw OD600 reference: median of DMSO wells 0.193, cell-free background 0.041
[9] = arabinose 10000000 nM, raw OD600 reference: median of DMSO wells 0.146, cell-free background 0.041
[10] = arabinose induction (level): High, raw OD600 reference: median of DMSO wells 0.331, cell-free background 0.041
[11] = arabinose induction (level): Low, raw OD600 reference: median of DMSO wells 0.417, cell-free background 0.041
[12] = arabinose induction (level): High, raw OD600 reference: median of DMSO wells […], cell-free background 0.041
[13] = arabinose induction (level): Low, raw OD600 reference: median of DMSO wells 0.227, cell-free background 0.041
[14] = arabinose 100 nM, raw OD600 reference: median of DMSO wells 0.413, cell-free background 0.052
[15] = arabinose 10000000 nM, raw OD600 reference: median of DMSO wells […], cell-free background 0.052

Row | SMILES | growth [1] | growth (E. coli TESEC Mtb Alr [2]; [5]) | growth (E. coli TESEC Mtb Alr [2]; [6]) | growth (E. coli TESEC Mtb Alr [2]; [7]) | growth (E. coli TESEC Mtb Alr [2]; [8]) | growth (E. coli TESEC Mtb Alr [2]; [9]) | growth (E. coli TESEC Mtb Asd; [10]) | growth (E. coli TESEC Mtb Asd; [11]) | growth (E. coli TESEC Mtb DapB; [12]) | growth (E. coli TESEC Mtb DapB; [13]) | growth [3] | growth (E. coli TESEC Mtb Alr [4]; [14]) | growth (E. coli TESEC Mtb Alr [4]; [15])
1 | CN1CC2c3ccccc3Oc3ccc(Cl)cc3C2C1 (stereo not drawn) [Asenapine maleate] | 0.184 ± 0.004 | 0.159 ± 0.012 | 0.225 ± 0.0073 | 0.18 ± 0.004 | 0.123 ± 0.0024 | 0.164 ± 0.0081 | 0.229 ± 0.031 | 0.295 ± 0.017 | 0.213 ± 0.0042 | 0.254 ± 0.026 | 0.44 ± 0.01 | 0.417 ± 0.0072 | 0.266 ± 0.0045
2 | O=C(O)Cc1sc(-c2ccccc2)nc1-c1ccc(Cl)cc1 [Fentiazac] | 0.168 ± 0.0065 | 0.17 ± 0.0076 | 0.137 ± 0.0036 | 0.165 ± 0.0017 | 0.152 ± 0.0063 | 0.158 ± 0.0089 | 0.189 ± 0.0056 | 0.187 ± 0.018 | 0.206 ± 0.012 | 0.223 ± 0.029 | 0.286 ± 0.012 | 0.141 ± 0.064 | 0.14 ± 0.033
3 | CCOc1ccc(NC(C)=O)cc1 [Phenacetin] | 0.243 ± 0.0043 | 0.2912 ± 0.0014 | 0.27 ± 0.0042 | 0.231 ± 0.028 | 0.1828 ± 0.0017 | 0.152 ± 0.0045 | 0.345 ± 0.083 | 0.413 ± 0.084 | 0.208 ± 0.019 | 0.224 ± 0.012 | 0.506 ± 0.071 | 0.411 ± 0.011 | 0.329 ± 0.019
4 | CCC(C)(C)C(=O)O[C@H]1C[C@@H](C)C=C2C=C[C@H](C)[C@H](CC[C@@H]3C[C@@H](O)CC(=O)O3)[C@H]21 [Simvastatin] | 0.198 ± 0.017 | 0.201 ± 0.015 | 0.161 ± 0.0024 | 0.113 ± 0.0033 | 0.053 ± 0.0021 | 0.0742 ± 0.004 | 0.0906 ± 0.015 | 0.197 ± 0.023 | 0.161 ± 0.021 | 0.175 ± 0.0069 | 0.311 ± 0.016 | 0.392 ± 0.014 | 0.0705 ± 0.023
5 | NC(=O)C(c1ccccc1)(c1ccccc1)[C@@H]1CCN(CCc2ccc3c(c2)CCO3)C1 [Darifenacin hydrobromide] | 0.163 ± 0.011 | 0.216 ± 0.0036 | 0.292 ± 0.0043 | 0.16 ± 0.02 | 0.0999 ± 0.0027 | 0.146 ± 0.011 | 0.156 ± 0.033 | 0.276 ± 0.01 | 0.186 ± 0.0081 | 0.205 ± 0.015 | 0.403 ± 0.013 | 0.411 ± 0.0056 | 0.272 ± 0.016
6 | O=C(O)CCC(=O)c1ccc(-c2ccccc2)cc1 [Fenbufen] | 0.201 ± 0.0054 | 0.232 ± 0.013 | 0.229 ± 0.0062 | 0.137 ± 0.0052 | 0.128 ± 0.0089 | 0.127 ± 0.0092 | 0.25 ± 0.049 | 0.286 ± 0.047 | 0.165 ± 0.0041 | 0.203 ± 0.047 | 0.441 ± 0.051 | 0.399 ± 0.013 | 0.235 ± 0.007
7 | CC(C)C[C@H](NC(=O)[C@@H](O)[C@H](N)Cc1ccccc1)C(=O)O [Ubenimex] | 0.24 ± 0.011 | 0.28 ± 0.0072 | 0.2345 ± 0.0011 | 0.215 ± 0.028 | 0.185 ± 0.006 | 0.132 ± 0.0031 | 0.395 ± 0.019 | 0.382 ± 0.025 | 0.192 ± 0.017 | 0.229 ± 0.015 | 0.528 ± 0.089 | 0.396 ± 0.011 | 0.323 ± 0.018
8 | O=C(O)Cc1ccc(-c2ccccc2)cc1 [Felbinac] | 0.235 ± 0.0055 | 0.277 ± 0.023 | 0.245 ± 0.0027 | 0.163 ± 0.0054 | 0.173 ± 0.0071 | 0.1221 ± 0.00095 | 0.273 ± 0.054 | 0.434 ± 0.02 | 0.194 ± 0.014 | 0.206 ± 0.022 | 0.575 ± 0.04 | 0.396 ± 0.014 | 0.305 ± 0.0053
9 | CCCCCNC(=N)N/N=C/c1c[nH]c2ccc(OC)cc12 [Tegaserod maleate] | 0.0464 ± 0.0039 | 0.047 ± 0.0021 | 0.0443 ± 0.00086 | 0.0455 ± 0.0016 | 0.0451 ± 0.0011 | 0.0474 ± 0.0038 | 0.0504 ± 0.0014 | 0.0483 ± 0.0011 | 0.0474 ± 0.0015 | 0.0486 ± 0.0013 | 0.0476 ± 0.00066 | 0.0508 ± 0.00065 | 0.0554 ± 0.00072
10 | CCCCC1C(=O)N(c2ccccc2)N(c2ccc(O)cc2)C1=O (stereo not drawn) [Oxyphenbutazone] | 0.2 ± 0.01 | 0.255 ± 0.0043 | 0.262 ± 0.0047 | 0.211 ± 0.027 | 0.124 ± 0.0071 | 0.129 ± 0.004 | 0.366 ± 0.025 | 0.384 ± 0.047 | 0.204 ± 0.019 | 0.229 ± 0.044 | 0.436 ± 0.036 | 0.415 ± 0.0059 | 0.28 ± 0.0025
11 | C#C[C@]1(OC(C)=O)CC[C@H]2[C@@H]3CCC4=C[C@@H](OC(C)=O)CC[C@@H]4[C@H]3CC[C@@]21C [Ethynodiol diacetate] | 0.174 ± 0.0051 | 0.233 ± 0.016 | 0.215 ± 0.034 | 0.12 ± 0.0032 | 0.0855 ± 0.0055 | 0.161 ± 0.018 | 0.221 ± 0.012 | 0.358 ± 0.039 | 0.161 ± 0.0063 | 0.165 ± 0.011 | 0.4 ± 0.018 | 0.384 ± 0.012 | 0.118 ± 0.019
12 | CO[C@@]1(NC(=O)C(C(=O)O)c2ccc(O)cc2)C(=O)N2C(C(=O)O)=C(CSc3nnnn3C)CO[C@@H]21 (stereo partly drawn) [Moxalactam disodium salt] | 0.03947 ± 0.00038 | 0.0445 ± 0.0063 | 0.0401 ± 0.00064 | 0.039 ± 0.0013 | 0.03987 ± 0.00015 | 0.0393 ± 0.00046 | 0.0546 ± 0.0041 | 0.0559 ± 0.007 | 0.0504 ± 0.0038 | 0.0472 ± 0.001 | 0.04587 ± 5.8e-05 | 0.0472 ± 0.00072 | 0.056 ± 0.0067
13 | C=CC(N)CCC(=O)O (stereo not drawn) [Vigabatrin] | 0.239 ± 0.005 | 0.279 ± 0.014 | 0.278 ± 0.0034 | 0.213 ± 0.013 | 0.191 ± 0.0036 | 0.148 ± 0.0044 | 0.313 ± 0.06 | 0.389 ± 0.089 | 0.174 ± 0.0095 | 0.192 ± 0.014 | 0.586 ± 0.13 | 0.411 ± 0.014 | 0.361 ± 0.046
14 | CCCCOc1cc(C(=O)NCCN(CC)CC)c2ccccc2n1 [Dibucaine] | 0.216 ± 0.016 | 0.281 ± 0.0065 | 0.26283 ± 0.00023 | 0.208 ± 0.0075 | 0.154 ± 0.0091 | 0.174 ± 0.0038 | 0.239 ± 0.058 | 0.3947 ± 0.0033 | 0.184 ± 0.016 | 0.25 ± 0.025 | 0.452 ± 0.017 | 0.415 ± 0.0019 | 0.321 ± 0.025
15 | CN/C(=N\CCSCc1nc[nH]c1C)NC#N [Cimetidine] | 0.249 ± 0.0059 | 0.295 ± 0.023 | 0.252 ± 0.0057 | 0.216 ± 0.028 | 0.179 ± 0.00087 | 0.142 ± 0.0033 | 0.376 ± 0.1 | 0.376 ± 0.045 | 0.181 ± 0.012 | 0.206 ± 0.025 | 0.545 ± 0.0056 | 0.409 ± 0.0072 | 0.337 ± 0.019
16 | CN(C)CCC(c1ccccc1)c1ccccn1 (stereo not drawn) [Pheniramine maleate] | 0.241 ± 0.014 | 0.289 ± 0.0087 | 0.242 ± 0.0091 | 0.191 ± 0.0028 | 0.162 ± 0.0033 | 0.14 ± 0.0047 | 0.248 ± 0.064 | 0.408 ± 0.014 | 0.201 ± 0.022 | 0.213 ± 0.019 | 0.455 ± 0.059 | 0.41 ± 0.006 | 0.345 ± 0.015
